Calls of active or inactive are those of the source. The rule behind the calls is not given here.

The test system of one assay is Aerobactin synthetase IucA (Klebsiella pneumoniae hvKP1). Kind of assay: Biochemical IucA enzyme inhibition primary screen of the Spectrum library (AID 1346200).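 Note: 100% = wells without compound and 0% = wells lacking enzyme.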 To be noted: malachite green pyrophosphate, A620, at 8 µM, stronger effect = lower value.
`CCCCC1C(=O)N(c2ccccc2)N(c2ccccc2)C1=O`: the activity remaining is 117% (inactive).
Turning to `O=C1c2c(O)ccc(O)c2C(=O)c2c(NCCNCCO)ccc(NCCNCCO)c21`, the activity remaining was 107% (inactive).
Still for that read-out and setting: as for `O=c1c(O)c(-c2ccc(O)c(O)c2)oc2cc(O)cc(O)c12`, the figure is 99.3% (inactive); as for `CN1C[C@H](C(=O)N[C@]2(C)O[C@@]3(O)[C@@H]4CCCN4C(=O)[C@H](Cc4ccccc4)N3C2=O)C[C@@H]2c3cccc4[nH]cc(c34)C[C@H]21`, 118% (inactive).
Same read-out and setting: as for `OC(CCN1CCCCC1)(c1ccccc1)C1CCCCC1` (configuration not stated), the figure is 97.3% (inactive); as for `Cn1c(=O)c2c(ncn2C)n(C)c1=O`, 119% (inactive); as for `CC(C)COCC(CN(Cc1ccccc1)c1ccccc1)N1CCCC1` (configuration not stated), 126% (inactive).
For `CCO/C([O-])=N/c1c[n+](N2CCOCC2)no1`, the activity remaining was 99.6% (inactive).
Still for that read-out and setting: as for `O=c1c(-c2ccc(O)cc2)coc2cc(O)cc(O)c12`, the figure is 109% (inactive); as for `NNCCc1ccccc1`, 112% (inactive); as for `O=C(O)c1ccccc1Nc1ccccc1`, 106% (inactive).
Regarding `CCCn1c(=O)c2[nH]c(C3CCCC3)nc2n(CCC)c1=O`, the activity remaining was 82.2% (inactive).
Turning to `NC(=O)CC[C@H](N)C(=O)O`, the activity remaining is 109% (inactive).
On the same count and under the same terms, then `O=c1c(O)c(-c2ccc(O)cc2O)oc2cc(O)cc(O)c12`, with 96.8% (inactive); and `O=C(CCCN1CC=C(n2c(=O)[nH]c3ccccc32)CC1)c1ccc(F)cc1`, with 111% (inactive).
Same read-out and setting: then `CNCCCC12CCC(c3ccccc31)c1ccccc12`, with 105% (inactive); and `NCCCC(=O)O`, with 119% (inactive).
Still for that read-out and setting: as for `FC(F)(F)c1ccccc1-n1ccnc1`, the figure is 85.9% (inactive).
As for `Nc1nc(N)c2nc(-c3ccccc3)c(N)nc2n1`, the activity remaining was 114% (inactive).
With `CCCCNc1cc(C(=O)O)cc(S(N)(=O)=O)c1Oc1ccccc1`, the activity remaining is 115% (inactive).
On the same count and under the same terms, as for `COc1cc2c(c(OC)c1OC)-c1ccc(OC)c(=O)cc1[C@@H](NC(C)=O)CC2`, the figure is 115% (inactive); as for `O=C(/C=C/c1ccc(O)c(O)c1)OCCc1ccccc1`, 78.8% (inactive).

The subject of another assay is Aerobactin synthetase IucA (Klebsiella pneumoniae, hypervirulent). The assay is described as follows: IucA enzyme inhibition, biochemical, LOPAC library, absorbance readout (AID 1346212).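 Note: 100% = no compound wells and 0% = no enzyme wells.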 To be noted: IucA enzyme assay, absorbance (OD) readout; stronger effect = lower value;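 tested at 8 µM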.
A word on the remaining activity: it is the signal under treatment as a percentage of the control signal. Regarding `O=C(O)CCCCCCCC(=O)O`, the remaining activity was 93.4% (inactive).
On the same count and under the same terms, then `N=C(N)SCCN`, with 109% (inactive); and `CC(=O)Nc1nnc(S(N)(=O)=O)s1`, with 113% (inactive).
Regarding `CC(C)(Oc1ccc(C2CC2(Cl)Cl)cc1)C(=O)O` (configuration not stated), the remaining activity was 114% (inactive).
Same read-out and setting: then `Nc1nc2c(ncn2COCCO)c(=O)[nH]1`, with 120% (inactive); and `COc1cc2nc(N3CCN(C(=O)c4ccco4)CC3)nc(N)c2cc1OC`, with 84.9% (inactive); and `CCCCC[C@H](CC(=O)NO)C(=O)N[C@H](C(=O)N1CCC[C@H]1CO)C(C)C`, with 111% (inactive).
Same read-out and setting: then `COc1ccc2[nH]cc(CCNC(C)=O)c2c1`, with 118% (inactive).
For `OCCN(CCO)c1nc(N2CCCCC2)c2nc(N(CCO)CCO)nc(N3CCCCC3)c2n1`, the remaining activity is 92.9% (inactive).
Same read-out and setting: then `O=C(/C=C/c1ccc(O)cc1)c1ccc(O)cc1O`, with 93.6% (inactive); and `C=C[C@H]1CN2CC[C@H]1C[C@@H]2[C@@H](O)c1ccnc2ccc(OC)cc12`, with 115% (inactive); and `O=C(CCc1ccc(O)cc1)c1c(O)cc(O)cc1O`, with 79.2% (inactive).
Regarding `O=C(C1CCCCC1)N1CC(=O)N2CCc3ccccc3C2C1` (configuration not stated), the remaining activity is 104% (inactive).
The same measure, in the same setting: then `Cc1ccc(Cl)c(Nc2ccccc2C(=O)O)c1Cl`, with 128% (inactive); and `Cc1cn[nH]c1`, with 121% (inactive); and `CCn1cc(C(=O)O)c(=O)c2cc(F)c(N3CCNC(C)C3)c(F)c21` (configuration not stated), with 118% (inactive).
With `O=C(O)C1=CC(=C(c2ccc(O)c(C(=O)O)c2)c2ccc(O)c(C(=O)O)c2)C=CC1=O`, the remaining activity was 103% (inactive).
For the compound `c1ccc2c(c1)CCCC2C1=NCCN1` (configuration not stated), the remaining activity was 102% (inactive).
The same measure, in the same setting: as for `CCCCC1C(=O)N(c2ccccc2)N(c2ccccc2)C1=O`, the figure is 102% (inactive).
As for `O=C1c2c(O)ccc(O)c2C(=O)c2c(NCCNCCO)ccc(NCCNCCO)c21`, the remaining activity was 110% (inactive).
With `O=c1c(O)c(-c2ccc(O)c(O)c2)oc2cc(O)cc(O)c12`, the remaining activity is 122% (inactive).
As for `CN1C[C@H](C(=O)N[C@]2(C)O[C@@]3(O)[C@@H]4CCCN4C(=O)[C@H](Cc4ccccc4)N3C2=O)C[C@@H]2c3cccc4[nH]cc(c34)C[C@H]21`, the remaining activity is 105% (inactive).
On the same count and under the same terms, as for `OC(CCN1CCCCC1)(c1ccccc1)C1CCCCC1` (configuration not stated), the figure is 104% (inactive); as for `Cn1c(=O)c2c(ncn2C)n(C)c1=O`, 113% (inactive); as for `CC(C)COCC(CN(Cc1ccccc1)c1ccccc1)N1CCCC1` (configuration not stated), 91.4% (inactive).
On the same count and under the same terms, as for `CCO/C([O-])=N/c1c[n+](N2CCOCC2)no1`, the figure is 128% (inactive).
Same read-out and setting: as for `O=c1c(-c2ccc(O)cc2)coc2cc(O)cc(O)c12`, the figure is 121% (inactive); as for `NNCCc1ccccc1`, 93.4% (inactive); as for `O=C(O)c1ccccc1Nc1ccccc1`, 108% (inactive).
As to `CCCn1c(=O)c2[nH]c(C3CCCC3)nc2n(CCC)c1=O`, the remaining activity is 76.9% (inactive).
Still for that read-out and setting: then `NC(=O)CC[C@H](N)C(=O)O`, with 110% (inactive); and `O=c1c(O)c(-c2ccc(O)cc2O)oc2cc(O)cc(O)c12`, with 122% (inactive).
On the same count and under the same terms, as for `O=C(CCCN1CC=C(n2c(=O)[nH]c3ccccc32)CC1)c1ccc(F)cc1`, the figure is 98.7% (inactive); as for `CNCCCC12CCC(c3ccccc31)c1ccccc12`, 109% (inactive); as for `NCCCC(=O)O`, 123% (inactive).
On the same count and under the same terms, then `FC(F)(F)c1ccccc1-n1ccnc1`, with 102% (inactive).
With `Nc1nc(N)c2nc(-c3ccccc3)c(N)nc2n1`, the remaining activity is 93.9% (inactive).
Take `CCCCNc1cc(C(=O)O)cc(S(N)(=O)=O)c1Oc1ccccc1`: the remaining activity is 109% (inactive).
The same measure, in the same setting: as for `COc1cc2c(c(OC)c1OC)-c1ccc(OC)c(=O)cc1[C@@H](NC(C)=O)CC2`, the figure is 112% (inactive); as for `O=C(/C=C/c1ccc(O)c(O)c1)OCCc1ccccc1`, 105% (inactive).

For the origin of these results see PubChem BioAssay.
